Where a name gives a salt, the structure may show the parent alone.
tested on: Vero E6 infected with SARS-CoV-2; experiment: morphology score (similarity to uninfected cells); higher = more like uninfected cells; details: 24 h

Compound | morphology score
NS(=O)(=O)c1cc(-c2nnn[nH]2)c(NCc2cccs2)cc1Cl [azosemide] (10 µM) | 0.286
O=C1C(CC[S+]([O-])c2ccccc2)C(=O)N(c2ccccc2)N1c1ccccc1 (stereo not drawn) [sulfinpyrazone] (10 µM) | 0.0498
NC(=O)c1ncn([C@@H]2O[C@H](CO)[C@@H](O)[C@H]2O)c1N [acadesine] (10 µM) | 0.00261
O=C1c2ccccc2CCC1CNCCc1ccc(O)cc1 (stereo not drawn) (10 µM) | 0.0149
CC(C)(C#N)c1ccc(N2C(=O)OCc3cnc4ccc(-c5cnc6ccccc6c5)cc4c32)cc1 (10 µM) | 0.22
CC(C)C[C@H](NC(=O)[C@H](CCCCN)NC(=O)[C@H](CCCNC(=N)N)NC(=O)[C@H](C)NC(=O)[C@H](CO)NC(=O)[C@H](CCCCN)NC(=O)[C@H](CCCNC(=N)N)NC(=O)[C@H](C)NC(=O)CNC(=O)[C@@H](NC(=O)[C@H](Cc1ccccc1)NC(=O)CNC(=O)CNC(=O)[C@@H](N)Cc1ccccc1)[C@@H](C)O)C(=O)N[C@@H](C)C(=O)N[C@@H](CC(N)=O)C(=O)N[C@@H](CCC(N)=O)C(=O)O [orphanin-fq] (10 µM) | 0.0454
CC(C)(C)Nc1nc(Nc2ccc(C(N)=O)cc2)cc(N)c1C#N (0.833333 µM) | 0.029
N#CCNC(=O)c1ccc(-c2ccnc(Nc3ccc(N4CCOCC4)cc3)n2)cc1 (0.833333 µM) | 0.412
CC(C)[C@H](N)C(=O)OCC(CO)OCn1cnc2c(=O)nc(N)[nH]c21 (mixture of isomers) [valganciclovir] (10 µM) | 0.118
O=C(CCc1ccc(O)cc1)c1c(O)cc(O)cc1O[C@@H]1O[C@H](CO)[C@@H](O)[C@H](O)[C@H]1O [phlorizin] (10 µM) | 0.166
CCCCCCc1ccc(O)cc1O.Nc1c2ccccc2nc2ccccc12 [acrisorcin] (0.833333 µM) | 0.293
COc1ccc(/C=C/C(=O)/C=C(O)/C=C/c2ccc(OC)c(OC)c2)cc1OC (10 µM) | 0.335
O=C(c1cc2ccccc2o1)N1CCN(Cc2ccccc2)CC1 [befuraline] (10 µM) | -0.00895
O=C(c1ccc(-c2ccc(Cl)cc2)o1)N(Cc1ccccn1)c1ccc(N2CCNCC2)cc1 (0.833333 µM) | 0.128
Cc1cc(NS(=O)(=O)c2ccc(N)cc2)no1 [sulfamethoxazole] (10 µM) | 0.128
FC(F)OC(F)(F)C(F)Cl (stereo not drawn) [enflurane] (10 µM) | 0.188
COc1cccc(OC)c1-c1cc(C(=O)N[C@@H](CC(C)C)C(=O)O)nn1-c1ccnc2cc(Cl)ccc12 (10 µM) | -0.0246
CN[C@@H]1[C@H](O[C@H]2[C@H](O[C@H]3[C@H](O)[C@@H](O)[C@H](N=C(N)N)[C@@H](O)[C@@H]3N=C(N)N)O[C@@H](C)[C@]2(O)C=O)O[C@@H](CO)[C@H](O)[C@H]1O [STREPTOMYCIN SULFATE [5mM; 10% aq DMSO + 5mM ethanolamine]] (10 µM) | 0.104
NS(=O)(=O)Nc1ncnc(OCCOc2ncc(Br)cn2)c1-c1ccc(Br)cc1 (10 µM) | 0.0685
C[C@@H](Oc1ccc(Cl)cc1)c1ccnc2ncnn12 (10 µM) | -0.0401
COc1ccc(-c2c(C)c(C(=O)NN3CCCCC3)nn2-c2ccc(Cl)cc2Cl)cc1 (10 µM) | 0.154
CN1C[C@@H](NS(=O)(=O)N(C)C)C[C@@H]2c3cccc4c3c(cn4C)C[C@H]21 [mesulergine] (10 µM) | 0.205
C=C1CC[C@H](O)C/C1=C/C=C1\CCC[C@]2(C)[C@@H]([C@H](C)/C=C/[C@H](C)C(C)C)CC[C@@H]12 [ergocalciferol] (10 µM) | 0.0614
CCCCCCOC(=O)CCC(=O)CN [hexaminolevulinate] (10 µM) | 0.0924
Cc1nc2ccc(NC(=O)Nc3ccnc4cccnc34)cc2o1 (10 µM) | 0.053
Cn1ccnc1S [methimazole] (10 µM) | -0.0741

tested on: Vero E6 infected with SARS-CoV-2; experiment: SARS-CoV-2 infection rate relative to infected DMSO; higher = more infection, active = 60 or less; details: 24 h

Compound | SARS-CoV-2 infection rate
CC(=O)c1ccc2c(c1)N(CCCN1CCN(CCO)CC1)c1ccccc1S2 [acetophenazine] (10 µM) | 96.5% (inactive)
Cc1nccn1CCC(C(N)=O)(c1ccccc1)c1ccccc1 [imidafenacin] (10 µM) | 93% (inactive)
NNC(=O)CSc1nc2scc(-c3ccccc3)c2c(=O)n1-c1ccccc1 (10 µM) | 99.5% (inactive)
Clc1cccc(SC2CCNCC2)n1 [anpirtoline] (10 µM) | 106% (inactive)
O=C1c2ccccc2C(=O)C1c1ccccc1 [phenindione] (10 µM) | 106% (inactive)
CS(=O)(=O)c1ccc(-c2cnc(NCc3ccco3)n3cnnc23)cc1 (10 µM) | 83% (inactive)
CSc1ccc(C(=O)/C=C/c2cc(C)c(OC(C)(C)C(=O)O)c(C)c2)cc1 [elafibranor] (10 µM) | 110% (inactive)
C=C1C[C@@]2(O)O[C@@]3(C[C@H]2C(C)C)[C@@H](C)CC[C@@H]13 [curcumol] (10 µM) | 106% (inactive)
CC(C)(O)CS(=O)(=O)Nc1ccc2c(c1)CCN(C(=O)COc1cccnc1)C2 [Nampt-IN-1] (10 µM) | 104% (inactive)
O=C(NCCN1CCOCC1)c1ccc(Cl)cc1 [moclobemide] (10 µM) | 103% (inactive)
CCCCCCCCc1ccc(-c2ccc(C(=O)O)cc2)cc1 (10 µM) | 96% (inactive)
CCOc1cc(OCC)c(C(=O)CCC(=O)O)cc1OCC [trepibutone] (10 µM) | 106% (inactive)
C=CC(C)(C)c1cc(/C=C/C(=O)c2ccc(O)cc2)c(OC)cc1O [licochalcone-A] (10 µM) | 114% (inactive)
COc1ccc(S(=O)(=O)Nc2cccnc2Nc2ccc(O)cc2)cc1 (10 µM) | 106% (inactive)
NS(=O)(=O)c1cc(-c2nnn[nH]2)c(NCc2cccs2)cc1Cl [azosemide] (10 µM) | 98.5% (inactive)
O=C1C(CC[S+]([O-])c2ccccc2)C(=O)N(c2ccccc2)N1c1ccccc1 (stereo not drawn) [sulfinpyrazone] (10 µM) | 108% (inactive)
NC(=O)c1ncn([C@@H]2O[C@H](CO)[C@@H](O)[C@H]2O)c1N [acadesine] (10 µM) | 98.5% (inactive)
O=C1c2ccccc2CCC1CNCCc1ccc(O)cc1 (stereo not drawn) (10 µM) | 106% (inactive)
CC(C)(C#N)c1ccc(N2C(=O)OCc3cnc4ccc(-c5cnc6ccccc6c5)cc4c32)cc1 (10 µM) | 104% (inactive)

Compound | SARS-CoV-2 infection rate
CC(C)C[C@H](NC(=O)[C@H](CCCCN)NC(=O)[C@H](CCCNC(=N)N)NC(=O)[C@H](C)NC(=O)[C@H](CO)NC(=O)[C@H](CCCCN)NC(=O)[C@H](CCCNC(=N)N)NC(=O)[C@H](C)NC(=O)CNC(=O)[C@@H](NC(=O)[C@H](Cc1ccccc1)NC(=O)CNC(=O)CNC(=O)[C@@H](N)Cc1ccccc1)[C@@H](C)O)C(=O)N[C@@H](C)C(=O)N[C@@H](CC(N)=O)C(=O)N[C@@H](CCC(N)=O)C(=O)O [orphanin-fq] (10 µM) | 112% (inactive)
CC(C)(C)Nc1nc(Nc2ccc(C(N)=O)cc2)cc(N)c1C#N (0.833333 µM) | 106% (inactive)
N#CCNC(=O)c1ccc(-c2ccnc(Nc3ccc(N4CCOCC4)cc3)n2)cc1 (0.833333 µM) | 103% (inactive)
CC(C)[C@H](N)C(=O)OCC(CO)OCn1cnc2c(=O)nc(N)[nH]c21 (mixture of isomers) [valganciclovir] (10 µM) | 102% (inactive)
O=C(CCc1ccc(O)cc1)c1c(O)cc(O)cc1O[C@@H]1O[C@H](CO)[C@@H](O)[C@H](O)[C@H]1O [phlorizin] (10 µM) | 112% (inactive)
CCCCCCc1ccc(O)cc1O.Nc1c2ccccc2nc2ccccc12 [acrisorcin] (0.833333 µM) | 97% (inactive)
COc1ccc(/C=C/C(=O)/C=C(O)/C=C/c2ccc(OC)c(OC)c2)cc1OC (10 µM) | 80.5% (inactive)
O=C(c1cc2ccccc2o1)N1CCN(Cc2ccccc2)CC1 [befuraline] (10 µM) | 106% (inactive)
O=C(c1ccc(-c2ccc(Cl)cc2)o1)N(Cc1ccccn1)c1ccc(N2CCNCC2)cc1 (0.833333 µM) | 106% (inactive)
Cc1cc(NS(=O)(=O)c2ccc(N)cc2)no1 [sulfamethoxazole] (10 µM) | 94.5% (inactive)
FC(F)OC(F)(F)C(F)Cl (stereo not drawn) [enflurane] (10 µM) | 98.5% (inactive)
COc1cccc(OC)c1-c1cc(C(=O)N[C@@H](CC(C)C)C(=O)O)nn1-c1ccnc2cc(Cl)ccc12 (10 µM) | 114% (inactive)
CN[C@@H]1[C@H](O[C@H]2[C@H](O[C@H]3[C@H](O)[C@@H](O)[C@H](N=C(N)N)[C@@H](O)[C@@H]3N=C(N)N)O[C@@H](C)[C@]2(O)C=O)O[C@@H](CO)[C@H](O)[C@H]1O [STREPTOMYCIN SULFATE [5mM; 10% aq DMSO + 5mM ethanolamine]] (10 µM) | 104% (inactive)
NS(=O)(=O)Nc1ncnc(OCCOc2ncc(Br)cn2)c1-c1ccc(Br)cc1 (10 µM) | 120% (inactive)
C[C@@H](Oc1ccc(Cl)cc1)c1ccnc2ncnn12 (10 µM) | 112% (inactive)
COc1ccc(-c2c(C)c(C(=O)NN3CCCCC3)nn2-c2ccc(Cl)cc2Cl)cc1 (10 µM) | 86% (inactive)
CN1C[C@@H](NS(=O)(=O)N(C)C)C[C@@H]2c3cccc4c3c(cn4C)C[C@H]21 [mesulergine] (10 µM) | 93.5% (inactive)
C=C1CC[C@H](O)C/C1=C/C=C1\CCC[C@]2(C)[C@@H]([C@H](C)/C=C/[C@H](C)C(C)C)CC[C@@H]12 [ergocalciferol] (10 µM) | 93.5% (inactive)
